# Experimental data as given in PubChem BioAssay AID1259422 (The Scripps Research Institute Molecular Screening Center, 2018).
# The whole screen tested about 640,000 compounds, of which about 9,300 (1.5%) were called active. The list comes from a sample in which actives are over-represented; it also holds similar structures and randomly drawn compounds. Values without a mark were called inactive. Cut-off read from the data, not from the text of the source: active = inhibition above about 32%; inactive = the rest.
# Test: TEAD-YAP interaction inhibition, primary screen, TEAD-YAP interaction inhibitor project, luminescence, HEK-TIYL cells (AID 1259422);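 note: 0% = median of test compound wells and 100% = reference inhibitor wells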
# Conditions: TEAD-Gal4/YAP UAS-luciferase luminescence, at 9.12 µM, active compounds read high
row,SMILES,inhibition
1,Oc1ccc2ncccc2c1C(Nc1ccccn1)c1ccccc1 (stereo not given),6.96%
2,C/C(CC(=O)Nc1cccc2ccccc12)=N\NC(=O)c1cccnc1,-13.7%
3,Cc1ccc(-c2cc(C(=O)Nc3ccc(Br)cc3Br)c3ccccc3n2)o1,-7.27%
4,CCOC(=O)N1CCN(S(=O)(=O)c2ccc(C(=O)Nc3ccc(F)cc3F)cc2)CC1,58.1% (active)
5,COCCNCC(=O)Nc1cccc2ccccc12,8.26%
6,CCc1cccc2sc(N(Cc3ccccn3)C(=O)CSCc3ccccc3)nc12,2.11%
7,COc1ccc(S(=O)(=O)/N=C2/C=C(Nc3ccc(O)cc3)C(=O)c3ccccc32)cc1,99.3% (active)
8,O=C(NCc1ccc(Cl)cc1)N1CCN(Cc2nc(-c3ccco3)cs2)CC1,41.8% (active)
9,Ic1ccc2ncnc(NCC3CCCO3)c2c1 (stereo not given),25.4%
10,CCCCCCc1cc2cc(-c3cn4c(n3)sc3cc(Cl)ccc34)c(=O)oc2cc1O,-3.76%
11,Oc1ccc2ccccc2c1/C=N/Nc1nccnc1Cl,-25.8%
12,O=C1NC(=Nc2ccc(F)cc2)S/C1=C\c1ccc(O)c(O)c1,51.2% (active)
13,COc1ccc(CC2(CCC(=O)NCc3nc(C)cs3)CCC(=O)N2)c2ccccc12 (stereo not given),-13.4%
14,CCOCCCn1c(SCc2cc(=O)n3ccccc3n2)nc2ccccc2c1=O,0.02%
15,COCCNc1nc(-c2c[nH]c3ccccc23)cs1,0.65%
16,CCOc1cc(/C=C(\C#N)c2nc(-c3cccs3)c(NC(C)=O)s2)ccc1O,41.9% (active)
17,CC1=C(C(=O)OCc2ccccc2)C(c2ccc3c(c2)OCO3)C2=C(CC(c3cccs3)CC2=O)N1 (stereo not given),-4.32%
18,CCCCSc1nnc2c(n1)OC(c1cccc(Cl)c1)Nc1ccccc1-2 (stereo not given),-39.8%
19,CCS(=O)(=O)Nc1cccc(N2CCC(NCCn3nc(C)cc3C)CC2)c1,2.36%
20,COc1ccc(Cn2c(NCCO)nc3c2c(=O)n(C)c(=O)n3C)cc1,40.8% (active)
21,O=C(Nc1ccc(N2CCOCC2)c(Cl)c1)c1ccc(-c2ccccc2[N+](=O)[O-])o1,11.7%
22,CCCCC(=O)NC1(C(F)(F)F)C(=O)N(C2CCCCC2)C(C)=C1C(=O)OCC (stereo not given),18.5%

row,SMILES,inhibition
1,CSc1cccc(NC(=O)c2ncn[nH]2)c1,4.68%
2,C/C(CC(=O)NC1CCCC1)=N\NC(=O)COc1cccc(C)c1,-8.3%
3,CCn1cc(C(=O)N2CCc3c(nc(N4CCC(C)CC4)[nH]c3=O)C2)cn1,-0.66%
4,COc1cccc(NC(=O)CSc2nc(O)c(C)c(=O)n2-c2ccc(F)cc2)c1,-6.67%
5,CC(C)n1c(Nc2ccc(N3CCOCC3)cc2)nc2c(NCCc3ccc(O)cc3)ncnc21,12.6%
6,COc1ccc(-c2nc(Nc3ccc(C)c(F)c3)c3ccccc3n2)cc1OC,-0.35%
7,CCc1ccc(OCC(=O)NCc2ccncc2)c(Br)c1,-4.34%
8,O=C1C(Nc2ccc(F)c(F)c2)=C(N2CCCC2)C(=O)c2ccccc21,-1.87%
9,Cc1cc(N2CCCC2)nc(Nc2ccc(NC(=O)c3c(F)cccc3Cl)cc2)n1,42% (active)
10,COC(=O)C1=CN(Cc2ccc(OC)c(OC)c2)C=C(C(=O)OC)C1c1cccc(OCc2ccccc2)c1,55.4% (active)
11,CCCCNC(=O)NNC(=O)CSc1nc2ccccc2s1,9.84%
12,O=C(COc1ccccc1)N1CCN(c2ccccc2F)CC1,0.47%
13,Clc1ccc(Cn2ncc3c(NCc4cccnc4)ncnc32)cc1,19.8%
14,CCCn1nnnc1NC(=S)NC(=O)c1cc2ccccc2o1,35.9% (active)
15,CCCCOC(=O)c1cccc(NC(=O)COc2ccc(C)c(C)c2)c1,-33.7%
16,CC(=O)Nc1nc(C)c(-c2csc(Nc3ccc(C)cc3)n2)s1,1.48%
17,Oc1ccc(-c2cnc3ccc(NC4CCOCC4)nn23)cc1,-2.21%
18,O=C(Nc1ccc(N2CCC(N3CCN(CCO)CC3)CC2)cc1)c1cccc(Cl)c1,-1.49%
19,CC1=CN2C(=N)/C(=C/c3cc(C)n(-c4ccc(F)cc4)c3C)C(=O)N=C2S1,-6.11%
20,Cc1cnc(Nc2ccc(C(F)(F)F)cc2)nc1Nc1ccccc1,11.3%
21,O=C1C(Nc2ccc(F)c(F)c2)=C(N2CCCCC2)C(=O)c2ccccc21,-7.95%
22,CCOc1cc(C#N)ccc1OCC(=O)Nc1ccc(C)cc1C,15.8%

row,SMILES,inhibition
1,Cc1ccc2nc3nc4c(C)cccc4c(N)c3cc2c1,43.1% (active)
2,CC(=O)c1cc(Cl)cc(Cl)c1O,-4.24%
3,Cc1nnc(NC(=O)CSc2nc3ccccc3cc2C#N)s1,-10.2%
4,CN(C)S(=O)(=O)c1ccc(NC(=O)COC(=O)c2ccc(NC(N)=O)cc2)cc1,-1.47%
5,CC(C)CC1=NN2C(=N)/C(=C/c3ccc4c(c3)OCO4)C(=O)N=C2S1,-1.58%
6,CCCN(CCC)S(=O)(=O)c1ccc2[nH]c(=O)ccc2c1,-11.6%
7,COc1ccc(-n2cc(C(=O)N3CCN(c4cccc(Cl)c4)CC3)c3ccccc3c2=O)cc1,0.04%
8,CCN(CC)CCCNCc1ccc(F)cc1Cl,-3.24%
9,O=C(NNS(=O)(=O)c1cccc([N+](=O)[O-])c1)C1CCCCC1,-1.44%
10,NC(=O)c1sc2nc(C34CC5CC(CC(C5)C3)C4)ccc2c1N,-1.93%
11,CCCOC(=O)c1ccc(NC(=O)c2cc(OC)c(OC)c(OC)c2)cc1,-1.39%
12,Cc1ccc(Nc2nc(-c3ccccn3)cs2)cc1C,49.9% (active)
13,COc1cc2nc(/C=C/c3ccco3)oc(=O)c2cc1OC,0.76%
14,Cn1cc(-c2ccc3cnc(Nc4ccc(-n5cnc(N6CCOCC6)n5)cc4)nc3c2-c2cnn(C)c2)cn1,88.5% (active)
15,CC(=O)NC(c1cccs1)c1cc(Cl)c2cccnc2c1O (stereo not given),80.8% (active)
16,CCC(C)n1c(N(C)Cc2ccccc2)nc2c1c(=O)[nH]c(=O)n2C (stereo not given),49.9% (active)
17,c1ccc(Oc2ccc(Nc3nc(Nc4ccccn4)nc4c3ncn4-c3ccsc3)cc2)cc1,2.53%
18,NC(=O)c1cc(NC(=O)C(F)(F)F)cc(C(N)=O)c1,-9.16%
19,CC(=O)Nc1cccc(-c2csc(C)n2)c1,-2.27%
20,COCCNC(=O)c1cc2nc(-c3cccs3)cc(C(F)(F)F)n2n1,8.1%
21,O=[N+]([O-])c1ccc(-c2csnn2)cc1,-3.36%
